# In PubChem BioAssay (NCATS):
# Inconclusive results are not listed. Values without a mark were called inactive. The list shows a part of the results. Active and inactive are the calls of the source. Calls come from the whole dose curve; as a rule, active = well fitted curve in the direction sought with a large enough effect; inconclusive = small, poorly fitted or top-dose-only effect, or another doubt; inactive = no such curve, though single readings can be large; an effect the other way counts as inactive or inconclusive.
# Test system: not listed separately
# Assay: qHTS for Inhibitors of the vitamin D receptor (VDR): Hit Validation using a Cytotoxicity Assay (AID 602204); note: nearly all actives have a fitted effect of over 75% in size;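 for Potency: cells co-treated with VDR agonist LG190178 at 300 nM; potency is the fitted concentration of half-maximal effect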;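 for activity change, negative = cytotoxicity: plate controls were DMSO for no effect and high-concentration cycloheximide for full effect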
# Conditions: cytotoxicity counter-screen, cell viability; series mostly up to 48.3 µM; activity change, negative = cytotoxicity: at the top concentration
# In short: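 Viability read-out: luminescent ATP quantification after 18 h compound exposure. Plated cells (20,000/well) had 4 h before dosing; reagent incubation 30 min. High-concentration cycloheximide marks full kill, DMSO no effect.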
Structure (SMILES),"activity change, negative = cytotoxicity [%]",Potency
Cc1ccc(-c2nc3ccccn3c2Nc2c(C)cccc2C)o1,-7.48,–
Cc1cccc(CS(=O)(=O)c2ncc(Cl)c(C(=O)Nc3ccc(F)cc3)n2)c1,–,11.2 µM (active)
CC1CCN(C(=S)c2ccc(-c3ccc(Cl)cc3Cl)o2)CC1,-16,–
O=[N+]([O-])/C=C/c1ccc2c(ccn2Cc2ccccc2)c1,–,9.2 µM (active)
CCOc1ccc(N(Cc2ccccc2)C(=O)c2nc(S(C)(=O)=O)ncc2Cl)cc1,–,16.8 µM (active)
Cc1cccc([C@H]2[C@@H]3C=CC[C@@H](C)[C@@H]3C(=O)N2Cc2ccccc2)c1,–,23.8 µM (active)
CCCCS(=O)(=O)c1oc(-c2cccs2)nc1S(=O)(=O)c1ccccc1,–,9.47 µM (active)
O=C(/C=C/c1ccc(Cl)cc1Cl)c1cccnc1,0.284,–
Cc1nc(-c2ccccc2)sc1C(=O)/C=C/c1ccccc1,-27.8,–
Cc1cccc(Oc2c([N+](=O)[O-])c(=O)n(C)c3ccccc23)c1,-7.37,–
O=C1C=C(c2ccc(Cl)cc2)C(=O)N1Nc1ccccc1,–,23.1 µM (active)
O=c1[nH]c(/C=C\c2cccc(C(F)(F)F)c2)nc(O)c1[N+](=O)[O-],17.3,–
O=C(/C=C/c1ccccc1)c1ccccc1O,-29.7,–
COc1ccc(OCc2nnc3n2N=C(c2ccccc2)C(CC(=O)O)S3)cc1 (stereo not drawn),9.43,–
COc1ccc(CS(=O)/C(Cl)=C(/Cl)C(=O)Nc2ccc(OC)nc2)cc1 (stereo not drawn),–,2.59 µM (active)
C=CCOc1ccc(/C=C2/C(=O)ON=C2C)cc1OCC,5.44,–

# Target: Luciferin 4-monooxygenase (Photinus pyralis) (UniProt P08659)
# Sequence (P08659 whole entry, looked up): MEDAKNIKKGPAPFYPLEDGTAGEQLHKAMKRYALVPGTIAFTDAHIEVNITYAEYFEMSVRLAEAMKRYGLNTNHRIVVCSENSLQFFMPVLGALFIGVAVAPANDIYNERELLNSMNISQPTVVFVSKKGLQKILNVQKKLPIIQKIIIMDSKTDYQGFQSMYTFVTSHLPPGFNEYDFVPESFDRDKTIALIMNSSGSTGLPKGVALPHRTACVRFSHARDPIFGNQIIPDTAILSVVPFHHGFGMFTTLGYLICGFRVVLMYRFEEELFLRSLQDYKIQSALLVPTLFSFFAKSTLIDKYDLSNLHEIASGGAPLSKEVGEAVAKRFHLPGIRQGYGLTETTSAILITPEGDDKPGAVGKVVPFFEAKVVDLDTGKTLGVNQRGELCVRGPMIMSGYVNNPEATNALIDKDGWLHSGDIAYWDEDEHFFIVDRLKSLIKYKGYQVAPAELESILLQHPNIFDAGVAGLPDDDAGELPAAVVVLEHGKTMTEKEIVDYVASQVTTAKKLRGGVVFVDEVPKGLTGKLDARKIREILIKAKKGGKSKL
# Assay: Biochemical firefly luciferase enzyme assay for NPC (AID 624030);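 note: purified P. pyralis luciferase at 10 nM with luciferin and ATP substrate; 0% = DMSO and -100% = full luciferase inhibition by PTC124 control; nearly all actives have a fitted effect of over 70% in size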
# Conditions: purified P. pyralis luciferase, luminescence, 5 min; series mostly up to 58.6 µM; activity change, negative = inhibition: at the top concentration
# In short: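 Purified P. pyralis luciferase at 10 nM in 50 mM Tris Acetate (final), luminescence read within 5 minutes of enzyme addition to compounds. Activity normalised to PTC124 versus DMSO; concentration-response curves classed by r2, magnitude and activity.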
row,Structure (SMILES),"activity change, negative = inhibition [%]"
1,COc1ccc(CCNC[C@H](O)COc2cccc(C)c2)cc1OC,-1.54
2,CCCCCCCC(=O)CC[C@H]1[C@@H](C/C=C/CCCC(=O)OC(C)C)[C@@H](O)C[C@H]1O,2.73
3,C#CC1(OC(C)=O)CCC2C3CCC4=CC(OC(C)=O)CCC4C3CCC21C (stereo not drawn),-5.11
4,NC(N)=NCCCC(N)C(=O)O (stereo not drawn),-0.701
5,COCC1=C(C(=O)OC(C)OC(=O)OC(C)C)N2C(=O)C(NC(=O)/C(=N/OC)c3csc(N)n3)[C@H]2SC1 (stereo partly drawn),-5.44
6,C=C[C@]1(C)C[C@@H](OC(=O)CO)[C@]2(C)C(C)CC[C@]3(CCC(=O)[C@H]32)[C@@H](C)[C@@H]1O (stereo partly drawn),-0.3
7,CC[C@H](C)[C@H](NC(=O)[C@H](CO)NC(=O)[C@H](CC(N)=O)NC(=O)[C@H](CC(C)C)NC(=O)[C@H](Cc1ccc(O)cc1)NC(=O)[C@H](CCCCN)NC(=O)[C@H](CCCCN)NC(=O)[C@@H](NC(=O)[C@H](C)NC(=O)[C@H](CCSC)NC(=O)[C@H](CCC(N)=O)NC(=O)[C@H](CCCCN)NC(=O)[C@H](CCCNC(=N)N)NC(=O)[C@H](CC(C)C)NC(=O)[C@H](CCCNC(=N)N)NC(=O)[C@@H](NC(=O)[C@H](Cc1ccc(O)cc1)NC(=O)[C@H](CC(N)=O)NC(=O)[C@H](CC(=O)O)NC(=O)[C@@H](NC(=O)[C@H](Cc1ccccc1)NC(=O)[C@@H](NC(=O)[C@H](C)NC(=O)[C@H](CC(=O)O)NC(=O)[C@H](CO)NC(=O)[C@@H](N)Cc1c[nH]cn1)C(C)C)[C@@H](C)O)[C@@H](C)O)C(C)C)C(=O)N[C@@H](CC(C)C)C(=O)N[C@@H](CC(N)=O)C(=O)O,21.2
8,CS(=O)(=O)NC(=O)CCC/C=C\C[C@H]1C(=O)C[C@@H](O)[C@@H]1/C=C/[C@@H](O)COc1ccccc1,-3.59
9,CC(C)N(Cc1ccccc1)C(C)C (tested in a mixture with another compound),0.335
10,CC(=O)C[C@H]1[C@H](O[C@H]2[C@H](OC(C)C(=O)N[C@@H](C)C(=O)N[C@H](CCC(=O)N[C@@H](CCCCN)C(=O)N[C@H](C)C(=O)O)C(N)=O)[C@@H](NC(=O)O)C(O)O[C@@H]2CO)O[C@H](CO)[C@@H](O)[C@@H]1O (stereo partly drawn),14.9
11,O=C(CO)[C@@H](O)C(O)[C@@H](O)CO (stereo partly drawn),-1.76
12,CCCCC(=O)OCC(=O)[C@H]1[C@H](C)C[C@@H]2[C@@H]3C[C@@H](F)C4=CC(=O)C=C[C@]4(C)[C@@]3(F)[C@@H](O)C[C@@]21C,-2.37
